# Records with an inconclusive call do not appear. More than one record can exist for a structure, and the calls need not agree. Activity calls are given as the source filed them. Calls come from the whole dose curve.
# Assay: Primary qHTS to identify inhibitors of SARS-CoV-2 cell entry (AID 1645846); note: nearly all actives have a fitted effect of over 45% in size
# Details: SARS-CoV-2 pseudovirus cell entry assay, luminescence; activity change, negative = inhibition: at 57.1 µM (top of the series) unless noted
# From the text: Assay Provider: Wei Zheng, Ph.D.
# National Center for Advancing Translational Sciences, National Institute of Health, Rockville, MD.
# SARS-CoV-2 spike protein, within the viral envelope, mediates viral attachment and infection of host cells. The SARS-CoV-2 spike protein specifically binds to the host receptor ACE2 (Angiotensin-converting enzyme 2). This interaction promotes endocytosis of the viral particle, additional events lead to viral-host cell membrane fusion and release of the viral contents, allowing viral replication.
# While SARS-CoV-2 requires BSL-3 facilities for live virus work, pseudotyped partices (PP) that incorporate SARS-CoV-2 spike proteins without replication elements could facilitate studies on viral entry mechanisms in a BSL-2 setting. This PP cell entry assay could also enable screening of small molecule compound libraries in BSL-2 setting to identify inhibitors of SARS-CoV-2 cell entry.
# PROTOCOL TABLE (format as described by Inglese J, Shamu CE and Guy RK. 2007)
# SEQUENCE No. (e.g., 1, 2, 3, etc.); […] (e.g., Cells, Incubation, Reagent, etc.); VALUE and DESCRIPTION.
# 1. Cells. Seed 1500 HEK293-ACE2 cells (Expi293F with stable expression of human ACE2) in 2 uL/well media (DMEM, 10% FBS, 1x L-glutamine, 1x Pen/Strep, 1 ug/ml puromycin) in white 1536-well assay plates (Greiner #782073).
# 2. Incubation. Incubate at 37C with 5% CO2 overnight (~16 h).
# 3. Compounds. Dispense 23 nL/well compounds in DMSO via pin transfer.
# 4. Incubation. Incubate for 1 hr at 37C 5% CO2.
# 5. Reagent. Dispense 2 uL/well of SARS-CoV-2-S pseudotyped particles. [a] PPs are produced with murine leukemia virus pseudotyping. [b] SARS-CoV-2-S is Wuhan-Hu-1 sequence (BEI #NR-52420) with C-terminal 19 amino acid truncation.
# 6. Centrifuge. […]
# 7. Incubation. Incubate at for 48 hr at 37C 5% CO2
# 8. Centrifuge. Remove supernatant with gentle centrifugation using a Blue Washer (BlueCat Bio).
# 9. Reagent. Dispense 4 uL/well of Bright-Glo Luciferase detection reagent (Promega #E2620).
# 10. Incubation. Incubate for 5 min at room temperature.
# 11. Detection. Read luminescence signal (Viewlux plate reader, PerkinElmer). Data was normalized with wells containing SARS-CoV-2-S PP as 100%, and wells containing bald PP (no fusion protein) as 0%.
# Potency is the fitted concentration of half-maximal effect.
SMILES,"activity change, negative = inhibition",Potency,outcome
O=C1N=C(N2CCOCC2)CN1c1ccc(Cl)cc1,-29.2%,–,–
CC[C@H](CC[C@@H](C)[C@H]1CC[C@H]2[C@@H]3CC=C4C[C@@H](O)CC[C@]4(C)[C@H]3CC[C@]12C)C(C)C,-9.4%,–,–
C[C@H](Oc1cc(-c2cnn(C3CCNCC3)c2)cnc1N)c1c(Cl)ccc(F)c1Cl,–,11.2 µM (active),–
C1=C/COCc2cc(ccc2OCCN2CCCC2)Nc2nccc(n2)-c2cccc(c2)COC/1,–,3.16 µM (active),–
CN(C)C(N)=NC(=N)N,–,–,inactive [setting not given]
Cn1c(=O)cc(N2CCCC(N)C2)n(Cc2ccccc2C#N)c1=O (stereo not given),-28.9%,–,–
N#C/C(=C(/N)Sc1ccc(N)cc1)c1ccccc1C(F)(F)F,-16.8%,–,–
C=CC(=O)Nc1ccc2ncnc(Nc3cccc(Br)c3)c2c1,–,7.94 µM (active),–
CC(=O)OC1C[C@H](O[C@@H]2C(O)C[C@H](O[C@@H]3C(O)C[C@@H](OC4CC[C@]5(C)C(CCC6C5CC(O)[C@@]5(C)C(C7=CC(=O)OC7)CC[C@@]65O)C4)OC3C)OC2C)O[C@H](C)[C@H]1O[C@H]1OC(CO)C(O)C(O)C1O (stereo not given in full),-96.3%,–,–
CO[C@@H]1[C@@H](O)[C@H](O)[C@@H](n2c3c(Cl)cccc3c3c4c(c5c6cccc(Cl)c6[nH]c5c32)C(=O)NC4=O)O[C@H]1CO,–,1 µM (active),–
CC1(N)CCN(c2cccnc2NC(=O)c2nc(-c3ncccc3C(F)(F)F)cnc2N)CC1,–,14.1 µM (active),–
CCN1CCN(C(=O)N[C@@H](C(=O)N[C@]2(OC)C(=O)N3C(C(=O)O)=C(CSc4nnnn4C)CS[C@@H]32)[C@H](C)O)C(=O)C1=O,-16.3%,–,–
COc1nnc2ccc(N3CCC(c4ccc(OCCN5CCN(C)C(=O)[C@H]5C)cc4)CC3)nn12,–,inactive,–
COc1cccc2c1C(=O)c1c(O)c3c(c(O)c1C2=O)C[C@@](O)(/C(CO)=N/NC(=O)CCCCCN1C(=O)C=CC1=O)C[C@@H]3O[C@H]1C[C@H](N)[C@H](O)[C@H](C)O1,–,1 µM (active),–
CC1(C)C[C@H]1C(=O)N/C(=C\CCCCSC[C@@H](N)C(=O)O)C(=O)O,-28.6%,–,–
Cc1c(N)nc([C@H](CC(N)=O)NC[C@@H](N)C(N)=O)nc1C(=O)N[C@H](C(=O)N[C@@H](C)[C@H](O)[C@@H](C)C(=O)N[C@@H](C(=O)NCCc1nc(-c2nc(C(=O)NCCC[S+](C)C)cs2)cs1)[C@@H](C)O)C(O[C@H]1O[C@H](CO)[C@H](O)[C@@H](O)[C@H]1O[C@H]1O[C@H](CO)[C@@H](O)[C@H](OC(N)=O)[C@@H]1O)c1cnc[nH]1 (stereo not given in full),-97.2%,1.12 µM (active),–
C=CC[C@@H]1/C=C(\C)C[C@H](C)C[C@H](OC)[C@H]2O[C@@](O)(C(=O)C(=O)N3CCCC[C@H]3C(=O)O[C@H](/C(C)=C/[C@@H]3CC[C@@H](O)[C@H](OC)C3)[C@H](C)[C@@H](O)CC1=O)[C@H](C)C[C@@H]2OC,–,inactive,–
COc1cc(N2CCC(O)CC2)ccc1Nc1cc(Nc2ccccc2S(=O)(=O)C(C)C)c2cc[nH]c2n1,-27.7%,–,–
COc1cc2cc(c1Cl)N(C)C(=O)C[C@H](OC(=O)C(C)C)[C@]1(C)O[C@@H]1[C@H](C)[C@@H]1C[C@@](O)(NC(=O)O1)[C@H](OC)/C=C/C=C(\C)C2,-80.9%,–,–
C[C@H](NC(=O)/C(C#N)=C/c1cccc(Br)n1)c1ccccc1,–,35.5 µM (active),–

SMILES,"activity change, negative = inhibition",Potency,outcome
CC[C@H]1OC(=O)[C@H](C)[C@@H](O[C@H]2C[C@@](C)(OC)[C@@H](O)[C@H](C)O2)[C@H](C)[C@@H](O[C@@H]2O[C@H](C)C[C@H](N(C)C)[C@H]2O)[C@](C)(OC)C[C@@H](C)C(=O)[C@H](C)[C@@H](O)[C@]1(C)O,-13%,–,–
CC(C)C(=O)OCC(=O)[C@@]12O[C@H](C3CCCCC3)O[C@@H]1C[C@H]1[C@@H]3CCC4=CC(=O)C=C[C@]4(C)[C@H]3[C@@H](O)C[C@@]12C,-13.1%,–,–
Cc1cc2nc3c(=O)[nH]c(=O)nc-3n(C[C@@H](O)[C@@H](O)[C@@H](O)COP(=O)(O)O)c2cc1C,-22.9% [at 11.3 µM],–,–
Nc1ncnc2c1C(=O)N(c1ccc(C3CCC(CC(=O)O)CC3)cc1)CCO2 (stereo not given),-0.016%,–,–
CC(N[C@H]1C[C@@H]1c1ccccc1)c1ccc2c(c1)OCCO2 (stereo not given in full),-4.37%,–,–
NCCC[C@H](NC(=O)[C@@H]1CCCN1C(=O)[C@@H]1CSSC[C@H](N)C(=O)N[C@@H](Cc2ccc(O)cc2)C(=O)N[C@@H](Cc2ccccc2)C(=O)N[C@@H](CCC(N)=O)C(=O)N[C@@H](CC(N)=O)C(=O)N1)C(=O)NCC(N)=O,-24.3%,–,–
CC(C)N(CCCNC(=O)Nc1ccc(C(C)(C)C)cc1)C[C@H]1O[C@@H](n2ccc3c(N)ncnc32)[C@H](O)[C@@H]1O,-9.11%,–,–
COC(=O)N[C@H](C(=O)N1CCC[C@H]1C(=O)Nc1ccc([C@@H]2CC[C@@H](c3ccc(NC(=O)[C@@H]4CCCN4C(=O)[C@@H](NC(=O)OC)C(C)C)cc3)N2c2ccc(C(C)(C)C)cc2)cc1)C(C)C,-22.9%,–,–
CCC(=C(CC)c1ccc(OP(=O)(O)O)cc1)c1ccc(OP(=O)(O)O)cc1,-22.1% [at 0.702 µM],–,–
O=C(NOCCO)c1ccc2cncn2c1Nc1ccc(I)cc1F,-11.2%,–,–
Cn1cc(-c2cnc3ccc4ccc(CS(=O)(=O)NCc5ccccn5)cc4c(=O)c3c2)cn1,-59.2%,–,–
CN(C)CCN1C(=O)c2cccc3cc(NC(N)=O)cc(c23)C1=O,–,7.08 µM (active),–
CC(C)=C/C(C)=N\Nc1nncc2ccccc12,–,inactive,–
CC(C)(C)NCC(O)CSc1nc(-c2ccc(C(N)=O)s2)cs1 (stereo not given),-22.9%,–,–
OCC=Cc1ccccc1,-22.7%,–,–
CC(C)n1c(/C=C/[C@H](O)C[C@H](O)CC(=O)O)c(-c2ccc(F)cc2)c2ccccc21,–,inactive,–
C=CC(=O)N1C[C@H](Nc2ncnc3[nH]ccc23)CC[C@@H]1C,–,inactive,–
Cc1nc2cccc(N)c2c(=O)n1C1CCC(=O)NC1=O (stereo not given),-12.7%,–,–
Cc1ccc(NC(=O)Nc2nnc(Sc3ncnc4cc(OCCCN5CCOCC5)ccc34)s2)cc1,–,inactive,–
